This note sets out measurements from PubChem BioAssay (NCI).

Where “and” joins values, the source holds several entries; their conditions need not be identical. Equal values may be shown once. The panel holds about 83,000 compounds, 20% with a hit somewhere; the sample as a whole holds those more often.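 Percent growth is the endpoint: 0 to 100 indicates growth inhibition (40 means 60% inhibition), 0 means no net growth, and negative values indicate cell death.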 Unmarked numbers belong to inactive results. Calls of active or inactive are those of the source. How the source made its calls: active means growth percent below 10; inactive means the rest.

Among the test systems are SK-MEL-2 melanoma; EKVX NSCLC; SN12C renal; UO-31 renal; TK-10 renal; ACHN renal; CAKI-1 renal; A498 renal; CCRF-CEM leukemia; MOLT-4 leukemia; SR leukemia; RPMI-8226 leukemia; OVCAR-8 ovarian; OVCAR-5 ovarian; OVCAR-4 ovarian; SK-OV-3 ovarian; IGROV1 ovarian; OVCAR-3 ovarian; HS 578T breast; NCI/ADR-RES ovarian.
Assay in all cases: NCI-60 one-dose screen, 48 h (100 = growth as untreated, 0 = no growth, -100 = all killed)
Common to all, as to details: 10 µM unless noted

For the molecule `COc1ccc(OC)c(Cn2cc(C#N)c(N)c2C(=O)c2ccc(Br)cc2)c1`, the growth is 4.44% (active) in the test with SK-MEL-2 melanoma; 58.2% with EKVX NSCLC; 64.4% with SN12C renal; 34.6% with UO-31 renal; 62.4% in the test on TK-10 renal; 84.9% in the test on ACHN renal. Besides, the growth in the test on CAKI-1 renal was 45.2%; with A498 renal it was 86.7%; in the test with CCRF-CEM leukemia, 44.3%; in the test on MOLT-4 leukemia, 20.4%; in the test with SR leukemia, 14.4%; with RPMI-8226 leukemia, 58%. The growth is 33.9% with OVCAR-8 ovarian; 71.1% in the test with OVCAR-5 ovarian; 57.1% in the test on OVCAR-4 ovarian; 50.9% in the test with SK-OV-3 ovarian; 48.7% with IGROV1 ovarian; 55.9% in the test on OVCAR-3 ovarian. In addition, the growth in the test with HS 578T breast is 45.2%; in the test with NCI/ADR-RES ovarian, 23.2%.

Consider `Clc1ccc2c(NCCNC34CC5CC(CC(C5)C3)C4)ccnc2c1`, for which the growth in the test with SK-MEL-2 melanoma was -88% (active); with EKVX NSCLC, -67.5% (active); with SN12C renal, -74.5% (active); in the test on UO-31 renal, -98.6% (active); in the test with TK-10 renal, -94.7% (active); with ACHN renal, -95.8% (active). For the same molecule, the growth is -80.8% (active) with CAKI-1 renal; -94.2% (active) with A498 renal; 4.53% (active) in the test with CCRF-CEM leukemia; -23.1% (active) in the test with MOLT-4 leukemia; -35.2% (active) in the test with SR leukemia; 0.134% (active) with RPMI-8226 leukemia. Besides, the growth was -63.4% (active) in the test with OVCAR-8 ovarian; -37.1% (active) in the test with OVCAR-5 ovarian; -57.3% (active) in the test with OVCAR-4 ovarian; -83.1% (active) in the test with SK-OV-3 ovarian; -55.6% (active) in the test with IGROV1 ovarian; -52.4% (active) in the test on OVCAR-3 ovarian. The growth is -45.4% (active) with HS 578T breast and -71.3% (active) in the test with NCI/ADR-RES ovarian.

`O=CNc1ccc(-n2cnc3cc(-c4ccc(O)cc4)ccc32)cc1`: the growth in the test with SK-MEL-2 melanoma was 115%; in the test with EKVX NSCLC it was 106%; in the test with SN12C renal, 71.7%; with UO-31 renal it was 61%; in the test with TK-10 renal, 108%; with ACHN renal, 65.4%. Also, the growth in the test on CAKI-1 renal was 87.3%; in the test on A498 renal it was 135%; in the test on CCRF-CEM leukemia it was 76.4%; in the test on MOLT-4 leukemia it was 77.3%; in the test with SR leukemia, 55.9%; in the test on RPMI-8226 leukemia, 66.1%. The growth in the test on OVCAR-8 ovarian is 82.4%; in the test on OVCAR-5 ovarian, 94.7%; in the test on OVCAR-4 ovarian, 74.9%; in the test with SK-OV-3 ovarian it was 111%; in the test on IGROV1 ovarian it was 118%; in the test with OVCAR-3 ovarian, 68.6%. Also, the growth was 93.3% in the test on HS 578T breast and 81.6% in the test with NCI/ADR-RES ovarian.

As to `N#CC1=C(c2cccs2)Nc2c(c(-c3ccccc3)nn2-c2ccccc2)C12C(=O)Nc1ccc(Cl)cc12` (stereo not given), the growth is 22.8% with SK-MEL-2 melanoma; 13.3% in the test with EKVX NSCLC; 33.8% with SN12C renal; 12.7% with UO-31 renal; 31.5% in the test on TK-10 renal; 12.6% with ACHN renal. For the same molecule, the growth with CAKI-1 renal was 23.3%; in the test on A498 renal, 88.8%; in the test with CCRF-CEM leukemia it was 13.7%; in the test with MOLT-4 leukemia it was 19.3%; with SR leukemia, 12.6%; in the test on RPMI-8226 leukemia, 13.3%. The growth in the test with OVCAR-8 ovarian is 28%; in the test on OVCAR-5 ovarian it was 5.03% (active); in the test on OVCAR-4 ovarian, 27.2%; with SK-OV-3 ovarian it was 59%; in the test on IGROV1 ovarian, 24%; in the test on OVCAR-3 ovarian, 23.1%. Moreover, the growth in the test on HS 578T breast is 8.15% (active); in the test on NCI/ADR-RES ovarian, 33%.

Consider `CCOc1ccccc1[C@H]1C(C(=O)c2ccc(Cl)cc2)C2(N[C@@H]1c1ccccc1)C(=O)Nc1ccc(Cl)cc12` (stereo not given in full), for which the growth is -11.2% (active) in the test with SK-MEL-2 melanoma; 21.5% with EKVX NSCLC; -57.3% (active) in the test on SN12C renal; 16.7% in the test on UO-31 renal; 61.4% with TK-10 renal; 22.4% in the test on ACHN renal. Also, the growth in the test on CAKI-1 renal is 18.5%; in the test with A498 renal it was 80.9%; with CCRF-CEM leukemia, 26.2%; in the test on MOLT-4 leukemia it was -23.4% (active); in the test on SR leukemia it was -28.3% (active); with RPMI-8226 leukemia, 21.1%. Moreover, the growth in the test with OVCAR-8 ovarian was 45%; in the test on OVCAR-5 ovarian it was 46.2%; with OVCAR-4 ovarian, 22.5%; in the test with SK-OV-3 ovarian it was 42.8%; with IGROV1 ovarian, 22.2%; in the test on OVCAR-3 ovarian, 27%. Also, the growth is 49% in the test on HS 578T breast and 12.6% with NCI/ADR-RES ovarian.

For `Cc1ccc2c(c1)nc(-c1ccccc1)n2CC(=O)N=Nc1c(O)[nH]c2ccc(Cl)cc12`, the growth is -75.4% (active) in the test with SK-MEL-2 melanoma; -31.9% (active) with EKVX NSCLC; -77.9% (active) in the test on SN12C renal; -89.6% (active) in the test on UO-31 renal; -15.1% (active) in the test on TK-10 renal; -89.5% (active) in the test with ACHN renal. Moreover, the growth is -42.6% (active) in the test with CAKI-1 renal; -71.1% (active) in the test on A498 renal; 4.22% (active) with CCRF-CEM leukemia; -20.3% (active) with MOLT-4 leukemia; -20.7% (active) with SR leukemia; -17% (active) in the test with RPMI-8226 leukemia. Further, the growth in the test on OVCAR-8 ovarian is -66.9% (active); in the test with OVCAR-5 ovarian, -52.5% (active); in the test on OVCAR-4 ovarian, -71.3% (active); in the test with SK-OV-3 ovarian, -72.6% (active); with IGROV1 ovarian it was -86% (active); in the test on OVCAR-3 ovarian, -70.3% (active). The figures for the growth in the test on HS 578T breast and in the test with NCI/ADR-RES ovarian were -32.9% (active) and -73% (active), respectively.

For `CC(C)(C)c1ccc(OCc2nc3ccccc3n2-c2cccc(N)c2)cc1`, the growth in the test with SK-MEL-2 melanoma was 62.8% and 109%; with EKVX NSCLC it was 45.5% and 96.8%; in the test with SN12C renal, 79.2% and 106%; in the test with UO-31 renal, 43.4% and 83.6%; in the test on TK-10 renal it was 93.3% and 111%; with ACHN renal, 70.2% and 112%. The growth in the test with CAKI-1 renal is 44.4% and 95.6%; in the test on A498 renal, 142% and 126%; in the test on CCRF-CEM leukemia, 46% and 96.1%; in the test with MOLT-4 leukemia, 25.4% and 90.9%; in the test with SR leukemia it was 26.3% and 92.3%; with RPMI-8226 leukemia, 48.3% and 110%. Also, the growth in the test on OVCAR-8 ovarian is 72.3% and 110%; with OVCAR-5 ovarian it was 85.7% and 111%; with OVCAR-4 ovarian, 49.6% and 105%; in the test with SK-OV-3 ovarian it was 103% and 107%; in the test with IGROV1 ovarian, 65.7% and 108%; in the test with OVCAR-3 ovarian it was 53.1% and 128%. Further, the growth with HS 578T breast was 53.9% and 96.3%; in the test with NCI/ADR-RES ovarian, 50.2% and 101%.
